The values below come from PubChem BioAssay (NCATS).

Each structure is given as a SMILES string. Records with an inconclusive call do not appear. Active and inactive are the calls of the source. The call rests on the fitted dose curve; in most records, active means well fitted curve in the direction sought with a large enough effect; inconclusive means small, poorly fitted or top-dose-only effect, or another doubt; inactive means no such curve, though single readings can be large; an effect the other way counts as inactive or inconclusive.

The nature of the first test: qHTS to identify inhibitors of the type 1 interferon - major histocompatibility complex class I in skeletal muscle: primary screen against the NCATS LOPAC collection (AID 1347405).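 Further: lytic HiBiT luminescence reporting HLA-B protein level.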 Further: potency means the concentration at half of the fitted maximal effect. On activity change, negative = inhibition: on the % scale 0 is the no-effect control and ±100 the full control effect. To be noted: iHSKM muscle cells, IFN-b-induced MHC-I HiBiT luminescence, 24 h; series mostly up to 45.9 µM; activity change, negative = inhibition: at the top concentration. The method, boiled down:
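Immortalized human C25cl48 myoblasts with HiBiT knocked into endogenous HLA-B*08:01 were stimulated with 4.0 ng/ml IFN-beta and given compounds in a 7-point, 1:4.3 titration from 46 uM final; after 24 hrs, lytic HiBiT luminescence was read.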
On to `NNC(N)=O`, for which the “activity change, negative = inhibition” value was -2.21% (inactive).
On the same count and under the same terms, the value for `COc1ccc2c(c1)C13CCCCC1C(C2)N(C)CC3` (stereo not drawn) was -5.62% (inactive); that for `CC(N)Cc1c[nH]c2ccc(O)cc12` (stereo not drawn) was -2.88% (inactive).
On the same count and under the same terms, the value for `NC(=O)CI` was -16.4% (inactive); that for `NC(Cc1cc(O)c(O)cc1O)C(=O)O` (stereo not drawn) was -5.79% (inactive); that for `CCCN(CCC)[C@@H]1CCc2cccc(O)c2C1` was -16.6% (inactive).
The same measure, in the same setting: the result for `CN1CCC(c2c[nH]c3ccc(O)cc23)CC1` reads -3.12% (inactive); that for `C[C@H](N)Cc1cccc(C(F)(F)F)c1`, 1.86% (inactive); that for `CO[C@H]1CC=C2CCN3CCC4=C(CC(=O)OC4)[C@]23C1`, -7.58% (inactive).
For `NNC(=O)c1ccc(O)cc1`, the “activity change, negative = inhibition” value is -10.2% (inactive).
`CCCN(CCC)C1Cc2cc(OC)c(OC)cc2C1`: the “activity change, negative = inhibition” value is -14.5% (inactive).
With `CCCN1CCc2cccc3c2[C@H]1Cc1ccc(O)c(O)c1-3`, the “activity change, negative = inhibition” value is -29.9% (inactive).
Take `Nc1ccc(CCN2CCN(c3cccc(C(F)(F)F)c3)CC2)cc1`: the “activity change, negative = inhibition” value was -24.1% (inactive).
Consider `CCS(=O)(=O)Nc1cccc(C(=C2CCCCC2)c2cnc[nH]2)c1`, for which the “activity change, negative = inhibition” value was -15.5% (inactive).
Regarding `NCC(CP(=O)(O)O)c1ccc(Cl)cc1` (stereo not drawn), the “activity change, negative = inhibition” value was -11% (inactive).
With `N#CCCN`, the “activity change, negative = inhibition” value is -1.54% (inactive).
`Cc1c2ccncc2c(C)c2c1[nH]c1ccccc12`: the Potency is 7.08 µM (active).
As for `NC(=O)c1cc(N2CC2)c([N+](=O)[O-])cc1[N+](=O)[O-]`, the “activity change, negative = inhibition” value was -15.9% (inactive).
As for `COc1ccc(CNC(=O)/C=C/c2ccc3[nH]cc(CCN(C)C)c3c2)cc1`, the “activity change, negative = inhibition” value was -22.1% (inactive).
Take `Cc1[nH]c2ccc(O)cc2c1CCN`: the “activity change, negative = inhibition” value is -0.957% (inactive).
As to `O=C1C=CC(=O)C=C1`, the “activity change, negative = inhibition” value was -14.9% (inactive).
Same read-out and setting: the result for `CN1CC[C@@]2(C)c3cc(OC(=O)Nc4ccccc4)ccc3N(C)[C@@H]12` reads -22.1% (inactive).
The same measure, in the same setting: the result for `C=CCN1C[C@@H](C)N([C@H](c2ccc(C(=O)N(CC)CC)cc2)c2cccc(OC)c2)C[C@@H]1C` reads -9.38% (inactive); that for `N#C/C(=C/c1ccc(O)c(O)c1)C(N)=S`, -17.4% (inactive); that for `Clc1cc(I)cc(Cl)c1NC1=NCCN1`, -18.8% (inactive).
Same read-out and setting: the result for `CCCn1c(=O)c2[nH]c(C3CCCC3)nc2n(CCCOC(=O)c2ccc(S(=O)(=O)F)cc2)c1=O` reads -22.5% (inactive); that for `CC(N)[C@H](O)c1ccc(O)c(O)c1` (stereo partly drawn), -18.4% (inactive).
As for `CN1CCc2cccc(Cl)c2CC1`, the “activity change, negative = inhibition” value was -3.03% (inactive).
For the compound `C[C@@H]1O[C@@H](O[C@H]2C[C@@H](O)[C@]3(CO)[C@@H]4C(CC[C@]3(O)C2)[C@@]2(O)CC[C@H]([C@@H]3COC(=O)C3)[C@@]2(C)C[C@H]4O)[C@H](O)[C@H](O)[C@H]1O` (stereo partly drawn), the Potency is 1.12 µM (active).
In the case of `CCNC(=O)[C@H]1O[C@@H](n2cnc3c(N)ncnc32)[C@H](O)[C@@H]1O`, the “activity change, negative = inhibition” value is -13.2% (inactive).
As for `NCCCP(=O)(O)O`, the “activity change, negative = inhibition” value is 8.8% (inactive).
Consider `Cc1cc([C@@H]2CCCN2C)on1`, for which the “activity change, negative = inhibition” value was 1.4% (inactive).
Consider `CNc1ccc2oc(C[C@H]3O[C@@]4(CC[C@H]3C)O[C@H]([C@H](C)C(=O)c3ccc[nH]3)[C@H](C)C[C@H]4C)nc2c1C(=O)O`, for which the Potency is 3.98 µM (active).
Turning to `NC(N)=Nc1ccc2[nH]c3c(c2c1)C[C@@]1(O)[C@H]2Cc4ccc(O)c5c4[C@@]1(CCN2CC1CC1)[C@H]3O5`, the “activity change, negative = inhibition” value is -11.2% (inactive).
With `C[N+]1(C)C2CCC1CC(OC(=O)c1c[nH]c3ccccc13)C2` (stereo not drawn), the “activity change, negative = inhibition” value was -0.653% (inactive).
As to `CC(C)(C)c1o[nH]c(=O)c1CC(N)C(=O)O` (stereo not drawn), the “activity change, negative = inhibition” value was -9.76% (inactive).
As for `N=C(N)c1ccc(CS(=O)(=O)F)cc1`, the “activity change, negative = inhibition” value is 6.39% (inactive).
In the case of `C=CCN1CCC23c4c5ccc(O)c4O[C@H]2C(=O)CC[C@@]3(O)C1C5` (stereo partly drawn), the “activity change, negative = inhibition” value is -3.79% (inactive).
On the same count and under the same terms, the value for `CN1C2CCC1CC(OC(c1ccccc1)c1ccccc1N)C2` (stereo not drawn) was -7.18% (inactive).

A further test can be described thus: qHTS for inhibitors of adenylyl cyclases using a fission yeast platform: a pilot screen against the NCATS LOPAC library (AID 1347410).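 Further: plate controls were DMSO vehicle for no effect and DPI positive control for full effect.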 The following applies: S. pombe CHP2027, fbp1-GFP fluorescence, 18 h; series mostly up to 57.5 µM; activity, positive = inhibition (GFP gain): at the top concentration. A digest of the protocol: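 Growth medium went into the plates first, then compounds were pinned (final up to 57 µM), then CHP2027 yeast were added. Plates were incubated overnight (18 h) at 30C in the dark, and GFP was measured by laser scanning cytometry.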
(In qHTS, concentration-response curves come from the screen itself.)
Take `NNC(N)=O`: the “activity, positive = inhibition (GFP gain)” value is -0.438% (inactive).
Consider `COc1ccc2c(c1)C13CCCCC1C(C2)N(C)CC3` (stereo not drawn), for which the “activity, positive = inhibition (GFP gain)” value was 0.0394% (inactive).
Consider `CC(N)Cc1c[nH]c2ccc(O)cc12` (stereo not drawn), for which the “activity, positive = inhibition (GFP gain)” value was 0.578% (inactive).
With `NC(=O)CI`, the “activity, positive = inhibition (GFP gain)” value is -0.438% (inactive).
With `NC(Cc1cc(O)c(O)cc1O)C(=O)O` (stereo not drawn), the “activity, positive = inhibition (GFP gain)” value is -0.438% (inactive).
Still for that read-out and setting: the result for `CCCN(CCC)[C@@H]1CCc2cccc(O)c2C1` reads -0.0534% (inactive); that for `CN1CCC(c2c[nH]c3ccc(O)cc23)CC1`, 0.0673% (inactive).
Still for that read-out and setting: the result for `C[C@H](N)Cc1cccc(C(F)(F)F)c1` reads -0.438% (inactive).
On the same count and under the same terms, the value for `CO[C@H]1CC=C2CCN3CCC4=C(CC(=O)OC4)[C@]23C1` was -0.438% (inactive).
Regarding `NNC(=O)c1ccc(O)cc1`, the “activity, positive = inhibition (GFP gain)” value was -0.438% (inactive).
For the compound `CCCN(CCC)C1Cc2cc(OC)c(OC)cc2C1`, the “activity, positive = inhibition (GFP gain)” value is -0.438% (inactive).
As to `CCCN1CCc2cccc3c2[C@H]1Cc1ccc(O)c(O)c1-3`, the “activity, positive = inhibition (GFP gain)” value is -0.438% (inactive).
Regarding `Nc1ccc(CCN2CCN(c3cccc(C(F)(F)F)c3)CC2)cc1`, the “activity, positive = inhibition (GFP gain)” value is -0.438% (inactive).
Regarding `CCS(=O)(=O)Nc1cccc(C(=C2CCCCC2)c2cnc[nH]2)c1`, the “activity, positive = inhibition (GFP gain)” value is -0.438% (inactive).
On the same count and under the same terms, the result for `NCC(CP(=O)(O)O)c1ccc(Cl)cc1` (stereo not drawn) reads -0.438% (inactive); that for `N#CCCN`, -0.438% (inactive); that for `Cc1c2ccncc2c(C)c2c1[nH]c1ccccc12`, 12.5% (inactive).
`NC(=O)c1cc(N2CC2)c([N+](=O)[O-])cc1[N+](=O)[O-]`: the “activity, positive = inhibition (GFP gain)” value is -0.438% (inactive).
As to `COc1ccc(CNC(=O)/C=C/c2ccc3[nH]cc(CCN(C)C)c3c2)cc1`, the “activity, positive = inhibition (GFP gain)” value is -0.438% (inactive).
For the compound `Cc1[nH]c2ccc(O)cc2c1CCN`, the “activity, positive = inhibition (GFP gain)” value was 5.16% (inactive).
`O=C1C=CC(=O)C=C1`: the “activity, positive = inhibition (GFP gain)” value was 0.958% (inactive).
As to `CN1CC[C@@]2(C)c3cc(OC(=O)Nc4ccccc4)ccc3N(C)[C@@H]12`, the “activity, positive = inhibition (GFP gain)” value was -0.438% (inactive).
On the same count and under the same terms, the value for `C=CCN1C[C@@H](C)N([C@H](c2ccc(C(=O)N(CC)CC)cc2)c2cccc(OC)c2)C[C@@H]1C` was -0.438% (inactive); that for `N#C/C(=C/c1ccc(O)c(O)c1)C(N)=S` was 0.0765% (inactive).
The same measure, in the same setting: the value for `Clc1cc(I)cc(Cl)c1NC1=NCCN1` was -0.438% (inactive).
Still for that read-out and setting: the value for `CCCn1c(=O)c2[nH]c(C3CCCC3)nc2n(CCCOC(=O)c2ccc(S(=O)(=O)F)cc2)c1=O` was -0.438% (inactive); that for `CC(N)[C@H](O)c1ccc(O)c(O)c1` (stereo partly drawn) was -0.438% (inactive).
In the case of `CN1CCc2cccc(Cl)c2CC1`, the “activity, positive = inhibition (GFP gain)” value was -0.438% (inactive).
For `C[C@@H]1O[C@@H](O[C@H]2C[C@@H](O)[C@]3(CO)[C@@H]4C(CC[C@]3(O)C2)[C@@]2(O)CC[C@H]([C@@H]3COC(=O)C3)[C@@]2(C)C[C@H]4O)[C@H](O)[C@H](O)[C@H]1O` (stereo partly drawn), the “activity, positive = inhibition (GFP gain)” value is -0.438% (inactive).
As to `CCNC(=O)[C@H]1O[C@@H](n2cnc3c(N)ncnc32)[C@H](O)[C@@H]1O`, the “activity, positive = inhibition (GFP gain)” value is 1.7% (inactive).
In the case of `NCCCP(=O)(O)O`, the “activity, positive = inhibition (GFP gain)” value was -0.0441% (inactive).
On to `Cc1cc([C@@H]2CCCN2C)on1`, for which the “activity, positive = inhibition (GFP gain)” value is -0.438% (inactive).
`CNc1ccc2oc(C[C@H]3O[C@@]4(CC[C@H]3C)O[C@H]([C@H](C)C(=O)c3ccc[nH]3)[C@H](C)C[C@H]4C)nc2c1C(=O)O`: the “activity, positive = inhibition (GFP gain)” value is 0.359% (inactive).
`NC(N)=Nc1ccc2[nH]c3c(c2c1)C[C@@]1(O)[C@H]2Cc4ccc(O)c5c4[C@@]1(CCN2CC1CC1)[C@H]3O5`: the “activity, positive = inhibition (GFP gain)” value is 0.253% (inactive).
The same measure, in the same setting: the value for `C[N+]1(C)C2CCC1CC(OC(=O)c1c[nH]c3ccccc13)C2` (stereo not drawn) was 1.55% (inactive).
Same read-out and setting: the result for `CC(C)(C)c1o[nH]c(=O)c1CC(N)C(=O)O` (stereo not drawn) reads -0.438% (inactive); that for `N=C(N)c1ccc(CS(=O)(=O)F)cc1`, 1.02% (inactive); that for `C=CCN1CCC23c4c5ccc(O)c4O[C@H]2C(=O)CC[C@@]3(O)C1C5` (stereo partly drawn), -0.438% (inactive).
Consider `CN1C2CCC1CC(OC(c1ccccc1)c1ccccc1N)C2` (stereo not drawn), for which the “activity, positive = inhibition (GFP gain)” value was -0.438% (inactive).
